Results filed as inconclusive are left out. The source made the active and inactive calls. Calls follow the shape of the dose curve; as a rule, active = well fitted inhibition curve with a large enough effect; inconclusive = small, poorly fitted or top-dose-only effect; inactive = no such curve, though single readings can be large or run the other way.
Tested on: Zika virus NS2B-NS3 protease (unlinked complex)
Test: Primary screen GU Rhodamine qHTS for Zika virus inhibitors: Unlinked NS2B-NS3 protease assay (AID 1347159); also: nearly all actives have a fitted effect of over 60% in size
Conditions: Recombinant ZIKV NS2B-NS3 protease, Rhodamine110 substrate fluorescence; series mostly up to 107 µM; activity change, negative = inhibition: at the top concentration
How it was run: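 Buffer 10 mM Tris-HCl pH 8.0, 0.01% Tween 20. Unlinked protease 25 nM; compound preincubation 15 min, RT, protected from light. Substrate Rhod110, 1.5 microM; ~15% conversion in 15 min.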
% is scaled to controls: 0 for no effect and ±100 for the full control effect.

Row | Compound | activity change, negative = inhibition
1 | COc1c(C)cc(NC(=O)c2nn(Cc3ccc(F)cc3)c3c2CN(C(=O)c2ccc[nH]2)C[C@]3(C)C(N)=O)cc1C | 0% [at 32.5 µM] (inactive)
2 | CCCCCCCCC(=O)N[C@H](CN1CCCC1)[C@H](O)c1ccc2c(c1)OCCO2 | 48.3% (inactive)
3 | C=C1C(=O)OC2C(OC(=O)C=C(C)C)C(C)=C3C(=O)C=C(C)C3C(O)C12 (configuration not stated) | 7.27% (inactive)
4 | O=C(Nc1ccc(C(F)(F)F)cn1)N1CCN(c2ncccc2C(F)(F)F)CC1 | 12.9% (inactive)
5 | CCOC(=O)c1csc(Nc2ccc(Cl)cc2)n1 | 23.6% (inactive)
6 | CC(C)n1c(=O)c(C(=O)NC2CC3CCC(C2)N3C[C@@H](O)CN(C)S(C)(=O)=O)cc2ccccc21 (some centres not stated) | 0.751% (inactive)
7 | CCOC(=O)C1(CCOc2ccccc2)CCN(Cc2ccc(O)c(Cl)c2)CC1 | -20.3% (inactive)
8 | COc1cc2nc(N3CCN(C(=O)COc4c(OC)cccc4C(C)C)CC3)nc(N)c2cc1OC | 29.6% (inactive)
9 | C=C1CC[C@@H]2[C@](C)(CO)[C@H](O)CC[C@@]2(C)[C@@H]1C/C=C1/C(=O)OCC1OC(=O)/C(=C/CO)C(O)C[C@@H]1C(=C)CC[C@@H]2[C@](C)(CO)[C@H](O)CC[C@]21C (some centres not stated) | -8.23% [at 32.5 µM] (inactive)
10 | CC(C)(C)[C@H](NC(=O)c1ccc(N)c(Cl)c1)C(=O)N1CCC[C@H]1C(=O)N[C@H](C#N)CC(=O)O | 0% (inactive)
11 | CC(C)C[C@@H]1NC(=O)[C@@H]2C[C@@]34C[C@@H]5[C@@]6(C)CCCC(C)(C)C6CC[C@@]5(C)N(c5ccccc53)[C@H]4N2C1=O (some centres not stated) | -20.3% [at 57.1 µM] (inactive)
12 | Cc1cc(-c2nc(-c3ccc(OC(F)(F)F)cc3)no2)nn1Cc1ccnc(N2CCN(C3CC3)CC2)c1 | -14.8% (inactive)
13 | COc1ccc(N(C(=O)Nc2c(C)cccc2C)c2cc(Nc3ccc(N4CCN(C)CC4)cc3)ncn2)c(OC)c1 | 46.7% (inactive)
14 | COC1CCN(C(=O)c2cc(Cc3n[nH]c(=O)c4ccccc34)ccc2F)CC1 | 38.7% (inactive)
15 | C=C1CC2OC(=O)C(=C)C2C(O)/C=C(\C)CCC1O (configuration not stated) | -11.6% (inactive)
16 | O[C@@](Cc1ncc(CC2(C(F)(F)F)CC2)[nH]1)(c1ccc(-n2cccn2)cc1)C(F)(F)F | -10.2% (inactive)
17 | O=C(NNc1nc2cc(F)ccc2n2cccc12)c1cnccn1 | 4.51% (inactive)
18 | Cc1ccccc1C(C(=O)NC1CCCCC1)N(C(=O)Cn1cnc2ccccc21)c1cccc(F)c1 (configuration not stated) | -1.9% (inactive)
19 | CNC1CN(c2ccc3c(=O)c(C(=O)O)cn(-c4nccs4)c3n2)CC1OC (configuration not stated) | 18.7% [at 19.1 µM] (inactive)
20 | CC1(C)C2CCC(CO[C@@H]3O[C@H](CO[C@@H]4OC[C@](O)(CO)[C@H]4O)[C@@H](O)[C@H](O)[C@H]3O)C1C2 (some centres not stated) | 26.4% [at 57.1 µM] (inactive)
21 | CCc1cnc(N2CCC(c3nc(COc4ccc(-n5cnnn5)cc4)cs3)CC2)nc1 | -14.2% (inactive)
22 | Cc1ccc(N2CCN(S(=O)(=O)N3CCCCC3)CC2)c(C)c1 | -13.1% (inactive)
23 | COc1ccc(C2(N(C)C(=O)c3ccc(NC(=O)c4ccco4)cc3)CCOCC2)cc1 | 14.2% (inactive)
24 | O=C(Cc1c(F)cccc1F)Nc1cc(OCc2ccc(Cl)cc2)ccn1 | -20.2% (inactive)
25 | CC(C)C(C)C(O)C1CC23CC(=O)C4(O)C(=C2CCC3C1C)C=CC1(O)CC(O)CCC14C (configuration not stated) | 11% [at 57.1 µM] (inactive)
26 | Fc1ccc2[nH]ccc2c1-c1nc(N2CCOCC2)c2sc(CN3CCN(CC4CC4)CC3)cc2n1 | 104% (inactive)
27 | COc1ccccc1N1CCN(c2ncnc3n[nH]c(Br)c23)CC1 | -23.8% (inactive)

Source: PubChem BioAssay (NCATS)
